# Measured values: PubChem BioAssay AID1479148 (National Center for Advancing Translational Sciences (NCATS), 2020)
# Inconclusive results are not listed. A number with no mark means an inactive call. Active and inactive are the calls of the source. Calls come from the whole dose curve.
# Assay: Confirmatory qHTS for inhibitors of SARS-S pseudo-typed particle cell entry
# Conditions: SARS-S pseudotyped particle cell entry, reporter luminescence; series mostly up to 57.1 µM; activity change, negative = inhibition: at the top concentration
SMILES,Potency,"activity change, negative = inhibition [%]"
C/C=C(/C)C(=O)O[C@H]1C(C)=CC23C(=O)C(C=C(CO)[C@@H](O)[C@]12O)[C@H]1[C@@H](C[C@H]3C)C1(C)C (stereo not given in full),0.0121 µM (active),
COc1cc2c(cc1Cc1cccc(Cl)c1F)c(=O)c(C(=O)O)cn2[C@H](CO)C(C)C,0.0607 µM (active),
CC(C)(C)NCC(O)COc1ccccc1C1CCCC1 (stereo not given),3.41 µM (active),
CN1CCC(=C2c3ccccc3CCc3sccc32)CC1,27.1 µM (active),
CCCCCCCCCCCC[n+]1ccc2ccccc2c1,3.83 µM (active),
N/C(=N\N=C\c1ccc(Cl)cc1)N/N=C/c1ccc(Cl)cc1,,-27
CN1CCN(CCC=C2c3ccccc3Sc3ccc(S(=O)(=O)N(C)C)cc32)CC1,6.07 µM (active),
Cc1nnc(C(=O)NC(C)(C)c2nc(C(=O)NCc3ccc(F)cc3)c(O)c(=O)n2C)o1,0.0108 µM (active),
CO[C@@]12[C@H](COC(N)=O)C3=C(C(=O)C(C)=C(N)C3=O)N1C[C@@H]1N[C@@H]12,6.07 µM (active),
CNC(=O)c1cc(Oc2ccc(NC(=O)Nc3ccc(Cl)c(C(F)(F)F)c3)c(F)c2)ccn1,8.57 µM (active),
CCc1c2c(nc3ccc(OC(=O)N4CCC(N5CCCCC5)CC4)cc13)-c1cc3c(c(=O)n1C2)COC(=O)[C@]3(O)CC,,-64
CN(C)CCC=C1c2ccccc2C(C)(C)c2ccccc21,10.8 µM (active),
O=C(Nc1ccc([N+](=O)[O-])cc1Cl)c1cc(Cl)ccc1O,0.541 µM (active),
COc1cc(NS(C)(=O)=O)ccc1Nc1c2ccccc2nc2ccccc12,0.961 µM (active),
C=C1c2c(Cl)ccc(O)c2C(O)=C2C(=O)[C@@]3(O)C(O)=C(C(N)=O)C(=O)[C@@H](N(C)C)[C@@H]3[C@@H](O)[C@H]12,15.2 µM (active),
O=C1c2c(O)ccc(O)c2C(=O)c2c(NCCNCCO)ccc(NCCNCCO)c21,0.121 µM (active),
CN1CCC(=C2c3ccccc3C=Cc3ccccc32)CC1,27.1 µM (active),
CCCCCCOC(=O)NC(=N)c1ccc(NCc2nc3cc(C(=O)N(CCC(=O)OCC)c4ccccn4)ccc3n2C)cc1,,-68.1
c1ccc2c(c1)Sc1ccccc1N2CC1CN2CCC1CC2 (stereo not given),27.1 µM (active),
CC(C)OC(=O)OCOP(=O)(CO[C@H](C)Cn1cnc2c(N)ncnc21)OCOC(=O)OC(C)C,0.0429 µM (active),
